# rCAG RNA binder = binds r(CAG) RNA repeats; r(CAG) RNA repeat, TO-PRO-1 dye displacement fluorescence; inhibition, % at 3 µM; actives 1.3% (n = 370,000); AID 651821;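 active = inhibition above the plate cutoff, the mean of all test compounds on that plate plus 3 SD, cut at about 35% in these data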;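 also: 0% = DMSO alone and 100% = 100 µM mitoxantrone as full dye displacement; higher means more dye released from RNA so lower well fluorescence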
# MsrA inh = bovine MsrA inhibition; purified bovine MsrA, absorbance read-out; inhibition, % at 15.5 µM; actives 0.75% (n = 360,000); AID 651718; in the data active = inhibition above about 4.5%;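 also: 0% = vehicle wells with enzyme and 100% = reference inhibitor wells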
# NadD inh = blocks S. aureus nicotinate mononucleotide adenylyltransferase | AID 602399 | actives 0.78% (n = 360,000) | inhibition, % at 20 µM | purified NadD enzyme, colorimetric absorbance read-out; in the data active = inhibition above about 26%
# bovine MsrA act = bovine methionine sulfoxide reductase A activation; actives 0.3% (n = 360,000); purified bovine MsrA, absorbance read-out; activation, % at 10.6 µM; AID 602163; in the data active = activation above about 7.5%;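 also: 0% = vehicle and 100% = reference activator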
# NadD inh conf = confirmation of Staphylococcus aureus NadD inhibitors | shares compounds with NadD inh | purified S. aureus NadD, colorimetric enzyme assay | inhibition, % at 20 µM | actives 13% (n = 2,000); in the data active = inhibition mostly above about 42%, no sharp cut-off; inactive = mostly below about 42%
# Numbers without * were called inactive; · = no result given. This is a sample that favours compounds with a hit; in the whole collection about 2.7% have one here.
SMILES,rCAG RNA binder,MsrA inh,NadD inh,bovine MsrA act,NadD inh conf
Cc1cc(NS(=O)(=O)c2ccc(NC(=O)Nc3ccccc3)cc2)no1,11,-1,-7,-5,·
CC(C(=O)O)c1ccc2c(c1)[nH]c1ccc(Cl)cc12 (centres undefined),11,0,-2,-2,·
NC(=N\N=Cc1ccccc1)/C(N)=N/N=Cc1ccccc1,0,2,-1,-2,·
Cn1c2ccccc2c(=O)c2ccc(C#Cc3ccc(N)cc3)cc21,31,4,51*,-6,44
COc1cccc(C2c3[nH]c4ccccc4c3C[C@H]3C(=O)N(c4ccccc4C(=O)N4CCC[C@H]4C(=O)O)C(=O)N23)c1 (some centres undefined),31,1,12,-2,·
CC(C)C[C@@H](CN)NC(=O)c1nc[nH]c1C(=O)N[C@@H](C)C(=O)CNC[C@H](C)NC(=O)c1nc[nH]c1C(=O)N[C@@H](Cc1ccccc1)C(=O)O,-1,1,8,2,·
Cc1nc(Nc2ccc(Cl)c(Cl)c2)sc1C(/C=C/c1ccc2c(c1)OCO2)=NNc1ccc([N+](=O)[O-])cc1[N+](=O)[O-],8,0,48*,-2,0
CCOc1ccc(S(=O)(=O)Nc2ccc(C(=O)N/N=C/c3c(C)nn(-c4ccccc4)c3N3CCCC3)cc2)cc1,25,2,33*,-2,24
O=C(c1ccco1)N1N=C(c2ccco2)CC1c1ccc(Cl)cc1Cl (centres undefined),8,3,31*,0,0
O=C(CN1C(=O)NC2(CCCc3ccccc32)C1=O)c1ccc(Br)cc1 (centres undefined),4,-1,-1,-5,·
Cc1cc2nc(-c3ccc(SCC(=O)Nc4ccc5c(c4)OCCO5)nc3)[nH]c2cc1C,-2,3,30*,-3,20
CNC(=S)NNC(=O)c1oc2nc(-c3ccccc3)cc(C)c2c1N,6,3,2,-6,·
O=C(NC(=O)N1CCN(C(c2ccccc2)c2ccccc2)CC1)c1ccccc1,-4,1,-3,-2,·
COc1ccc(CCn2c(=N)c(S(=O)(=O)c3ccc(Cl)cc3)cc3c(=O)n4ccccc4nc32)cc1,0,0,30*,-2,22
COc1ccc(Cl)cc1NC(=O)CN(C)S(=O)(=O)c1cccs1,4,-1,-4,1,·
COc1cccc(C2C3=C(N=c4s/c(=C\c5cccc(O)c5)c(=O)n42)c2ccccc2CC3)c1OC (centres undefined),11,1,40*,-4,11
O=C1CS/C(=N/N=C/c2ccccc2OS(=O)(=O)c2ccccc2)N1,27,3,-1,-3,·
CC(C)(C)c1ccc(C2CC2C(=O)N/N=C\c2cc3ccccc3nc2Cl)cc1 (centres undefined),5,1,36*,0,-1
CCOC(=O)N1CCN(C(=O)C[C@@H]2C[C@@]3(C(=O)OCC)CCC=C3N(Cc3cccc4ccccc34)C2=O)CC1,6,-1,3,0,·
COc1ccc(S(=O)(=O)n2nc(OC(=O)c3cccs3)cc2NC(=O)c2cccs2)cc1,7,0,-9,-2,·
O=C(c1ccc(Cl)c(S(=O)(=O)Nc2ccccc2C(=O)N2CCc3ccccc3C2)c1)N1CCc2ccccc2C1,32,0,47*,-7,33
CCc1ccc2[nH]c(=O)c(C3C(C#N)=C(N)Oc4c3ccc3cccnc43)cc2c1 (centres undefined),18,1,38*,-12,9
CCOC(=O)C1=C(C)N=c2sc(=Cc3cc(Cl)c(OCC(=O)O)c(OC)c3)c(=O)n2C1c1ccccc1Cl (centres undefined),22,0,30*,-9,23
O=C(Nc1ccc(Cl)c(Cl)c1)Nc1nnc(-c2ccncc2)s1,16,-1,61*,-4,9
CC(=O)c1nn(-c2ccc(C(F)(F)F)cc2)c(=O)[nH]c1=O,3,0,-2,-4,·
SMILES,rCAG RNA binder,MsrA inh,NadD inh,bovine MsrA act,NadD inh conf
CCCNC(=O)c1ccc(N2CCC3(CC2)CC(c2cccc(Br)c2)=NO3)c(NC(=O)c2ccc(Cl)c([N+](=O)[O-])c2)c1,7,-1,30*,6,-7
O=C1Nc2cc(C(=O)NCCN3CCCCCC3)ccc2S/C1=C\c1ccccc1,14,0,44*,-4,-17
CC(C)C[C@@H](CN1CCC[C@H]1CN1C(=O)C(=O)NC[C@@H]1Cc1ccccc1)N1C[C@H](Cc2ccccc2)N(CC2CCCCCC2)C(=O)C1=O,7,0,40*,2,25
COc1ccc(-c2csc(Nc3ccc(S(N)(=O)=O)cc3)n2)cc1,8,0,45*,-5,47
CC(=O)Nc1ccc(NC(=O)CSc2nc3nc(-c4cccs4)cc(C(F)(F)F)c3c(=O)[nH]2)cc1,16,0,14,-6,·
Cc1ccc(C(=O)N/C(=C\c2cn(C)c3ccccc23)C(=O)N2CCOCC2)cc1,-1,2,0,-4,·
COc1ccccc1-c1cc2nc(-c3ccccc3)cc(N3CCN(C(=O)c4ccco4)CC3)n2n1,12,2,41*,-1,31
Cc1c(/C=C(\CC(=O)O)c2nc3ccccc3s2)cc(C#N)n1C,10,4,0,-4,·
COc1cccc(/C=C2/Sc3ccc(C(=O)NCCN4CCCCCC4)cc3NC2=O)c1,19,0,42*,-1,-2
c1ccc(CN(Cc2ccccc2)c2nn[nH]n2)cc1,5,-1,1,-4,·
COc1ccc(OC)c(S(=O)(=O)Nc2cccc(-c3ccc(N4CCCCCC4)nn3)c2)c1,5,0,36*,-3,30
O=[N+]([O-])c1cccc(-c2csc(Nc3ccccc3)n2)c1,9,1,2,-14,·
O=C(NCc1ccccc1)NC(O)C(Cl)(Cl)Cl (centres undefined),2,2,-1,-3,·
CCOC(=O)c1ccc2c(c1)nc(SC/C(O)=C(\C#N)c1nc3ccccc3[nH]1)n2CC,5,0,33*,-4,15
O=C(NCCc1ccc(F)cc1)c1cccc2c1C(=O)c1ccc(N3CCC(Cc4ccccc4)CC3)cc1S2(=O)=O,·,·,28*,-2,5
Cn1c2ccccc2c(=O)c2cc(C#CC3=CCCCC3)ccc21,20,0,32*,-3,9
CCc1cc2c(=O)nc3n(c2s1)Cc1ccccc1/C3=C(/O)c1ccc(F)cc1,14,0,36*,-3,10
N#CCC(=O)Nc1ccc(C(=O)OCC(=O)Nc2ccc3ccccc3c2)cc1,31,0,46*,-1,40
